In PubChem BioAssay (NCATS):
Results filed as inconclusive are left out. The source made the active and inactive calls. Calls come from the whole dose curve; as a rule, active = well fitted curve in the direction sought with a large enough effect; inconclusive = small, poorly fitted or top-dose-only effect, or another doubt; inactive = no such curve, though single readings can be large; an effect the other way counts as inactive or inconclusive.

Tests used:
[1] = target: Rap guanine nucleotide exchange factor 3 (Homo sapiens) (UniProt O95398); assay: Confirmatory qHTS for agonist of cAMP-regulated guanine nucleotide exchange factor 3 (EPAC1) (AID 1645881);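 note: EPAC1 catalysed release of BODIPY-GDP from Rap1B seen as fluorescence loss; 100% = effect of cAMP agonist control; nearly all actives have a fitted effect of over 75% in size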
Chain of Rap guanine nucleotide exchange factor 3 (Homo sapiens) (O95398 whole entry, looked up): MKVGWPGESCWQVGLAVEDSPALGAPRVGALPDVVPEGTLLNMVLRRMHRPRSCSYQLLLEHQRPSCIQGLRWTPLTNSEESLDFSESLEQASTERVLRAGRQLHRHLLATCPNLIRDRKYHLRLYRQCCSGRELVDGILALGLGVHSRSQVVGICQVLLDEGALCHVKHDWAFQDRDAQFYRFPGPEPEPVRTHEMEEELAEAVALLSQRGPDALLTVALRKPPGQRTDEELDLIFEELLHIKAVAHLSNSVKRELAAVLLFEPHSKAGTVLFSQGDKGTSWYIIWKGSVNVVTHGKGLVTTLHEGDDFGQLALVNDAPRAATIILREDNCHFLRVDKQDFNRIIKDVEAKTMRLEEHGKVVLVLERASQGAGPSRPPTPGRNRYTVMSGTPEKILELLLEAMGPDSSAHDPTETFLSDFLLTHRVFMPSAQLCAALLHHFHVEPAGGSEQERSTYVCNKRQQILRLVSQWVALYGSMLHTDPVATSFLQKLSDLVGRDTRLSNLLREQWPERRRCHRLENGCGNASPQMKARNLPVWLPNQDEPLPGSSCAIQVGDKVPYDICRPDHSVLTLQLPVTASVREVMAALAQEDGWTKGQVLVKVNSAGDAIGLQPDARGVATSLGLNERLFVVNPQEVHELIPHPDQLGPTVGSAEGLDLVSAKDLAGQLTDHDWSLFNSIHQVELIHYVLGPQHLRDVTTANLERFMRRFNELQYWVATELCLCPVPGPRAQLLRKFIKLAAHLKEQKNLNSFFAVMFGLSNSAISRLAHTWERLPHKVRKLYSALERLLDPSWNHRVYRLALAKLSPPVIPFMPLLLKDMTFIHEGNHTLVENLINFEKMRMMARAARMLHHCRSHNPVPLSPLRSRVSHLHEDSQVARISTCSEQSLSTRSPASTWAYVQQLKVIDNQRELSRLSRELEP

[2] = target: Rap guanine nucleotide exchange factor 4 (Homo sapiens) (UniProt Q8WZA2); assay: Confirmatory qHTS for agonist of cAMP-regulated guanine nucleotide exchange factor 4 (EPAC2) (AID 1645884);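 note: nucleotide exchange releases bodipy-GDP from Rap1 and this lowers its fluorescence; % is set by controls: 0 for no effect and ±100 for the full control effect; nearly all actives have a fitted effect of over 65% in size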
Chain of Rap guanine nucleotide exchange factor 4 (Homo sapiens) (Q8WZA2 whole entry, looked up): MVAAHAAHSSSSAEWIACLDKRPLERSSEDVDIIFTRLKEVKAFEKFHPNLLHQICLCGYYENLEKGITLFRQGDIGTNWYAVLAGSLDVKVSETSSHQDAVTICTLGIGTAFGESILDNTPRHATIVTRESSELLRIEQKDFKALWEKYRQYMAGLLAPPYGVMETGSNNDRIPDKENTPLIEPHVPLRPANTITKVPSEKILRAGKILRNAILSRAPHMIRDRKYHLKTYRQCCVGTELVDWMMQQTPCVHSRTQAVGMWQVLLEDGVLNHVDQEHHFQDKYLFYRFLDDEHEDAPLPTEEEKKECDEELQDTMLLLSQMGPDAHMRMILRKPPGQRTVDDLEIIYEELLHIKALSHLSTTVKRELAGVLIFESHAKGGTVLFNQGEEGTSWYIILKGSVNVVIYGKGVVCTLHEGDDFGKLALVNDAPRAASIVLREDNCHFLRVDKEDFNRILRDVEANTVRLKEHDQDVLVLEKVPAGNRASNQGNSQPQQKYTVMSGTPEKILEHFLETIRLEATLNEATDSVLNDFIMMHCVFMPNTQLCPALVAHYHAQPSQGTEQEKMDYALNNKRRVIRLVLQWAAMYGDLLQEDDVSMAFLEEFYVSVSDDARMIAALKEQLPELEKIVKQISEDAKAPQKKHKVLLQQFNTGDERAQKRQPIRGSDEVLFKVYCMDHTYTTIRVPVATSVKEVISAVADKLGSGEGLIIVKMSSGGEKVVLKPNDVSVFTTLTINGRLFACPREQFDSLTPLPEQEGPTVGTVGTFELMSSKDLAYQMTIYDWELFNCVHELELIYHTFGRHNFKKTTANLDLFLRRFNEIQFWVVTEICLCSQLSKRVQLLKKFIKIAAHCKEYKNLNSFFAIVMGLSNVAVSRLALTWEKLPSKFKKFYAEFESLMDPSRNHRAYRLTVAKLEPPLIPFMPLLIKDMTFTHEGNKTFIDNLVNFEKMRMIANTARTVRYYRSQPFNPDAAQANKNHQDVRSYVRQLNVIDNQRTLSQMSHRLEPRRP

[3] = target: Rap guanine nucleotide exchange factor 4 (Homo sapiens) (UniProt Q8WZA2); assay: Confirmatory qHTS for antagonist of cAMP-regulated guanine nucleotide exchange factor 4 (EPAC2) (AID 1645885); note: nearly all actives have a fitted effect of over 25% in size; note: potency is the fitted concentration of half-maximal effect; for activity change, negative = inhibition: % is set by controls: 0 for no effect and ±100 for the full control effect
[4] = target: Rap guanine nucleotide exchange factor 3 (Homo sapiens) (UniProt O95398); assay: Confirmatory qHTS for antagonist of cAMP-regulated guanine nucleotide exchange factor 3 (EPAC1) (AID 1645880);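 note: plate controls were DMSO only for no effect and full effect of the ATA control for full effect; nearly all actives have a fitted effect of over 55% in size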
Outline: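 Nucleotide exchange uses 100 nM EPAC1, 250 nM RAP1B-BODIPY-GDP and 50 uM GDP, with compounds in a concentration-titration series. After 5 min at room temperature, fluorescence (480 nm ex/540 nm em) is read every 5 min for 30 min. Data are normalized to control ATA and DMSO.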

[5] = target: Rap guanine nucleotide exchange factor 3 (Homo sapiens) (UniProt O95398); assay: Counterscreen qHTS for antagonist of cAMP-regulated guanine nucleotide exchange factor 3 (EPAC1) (AID 1645888);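 note: fluorescence loss as bound BODIPY-GDP is released from Rap1B; % of control where 0% means no effect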
Outline: (§1)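 Measured: fluorescence of BODIPY-GDP bound to Rap1B, which falls as exchange proceeds. Conditions include 50 uM competing GDP, 5 and 30 min reads, and a later cAMP challenge for antagonist detection.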

[6] = target: Rap guanine nucleotide exchange factor 3 (Homo sapiens) (UniProt O95398); assay: Counterscreen qHTS for agonist of cAMP-regulated guanine nucleotide exchange factor 3 (EPAC1) (AID 1645889); note: potency is the fitted concentration of half-maximal effect; nearly all actives have a fitted effect of over 40% in size
Outline: as §1

COc1ccc(-n2c(/C=C/c3ccc(O)c(O)c3)nc3ccccc3c2=O)cc1
inactive: Potency [1] | Potency [2] | Potency [3]

Cc1cccc(CN2C(=O)CN=C(c3ccccc3)c3ccccc32)c1
inactive: Potency [4] | Potency [2] | activity change, negative = inhibition [3] 15.3% [at 12.7 µM] | outcome [5]

Cn1cccc1/C=C1\C(=O)NC(=O)N(Cc2ccccc2Cl)C1=O
inactive: Potency [1] | Potency [2] | Potency [3]

Cc1cccc(-n2c(O)c(/C=C/C=Nc3ccccc3)c(=O)[nH]c2=O)c1
active: Potency [3] 33.8 µM | Potency [6] 39.8 µM
inactive: Potency [4] | outcome [5]

CCN(CC)c1ccc(N=Cc2c(O)n(CCc3ccc(OC)c(OC)c3)c(=O)[nH]c2=O)cc1
inactive: Potency [4] | activity change, negative = inhibition [3] -5.1% [at 12.7 µM] | activity change, negative = inhibition [5] -17.1% [at 30.8 µM]

Cc1cccc(OCCn2cccc2/C=C2/C(=O)NC(=O)N(Cc3ccco3)C2=O)c1
inactive: Potency [1] | Potency [2] | Potency [3]

Cc1ccc(-n2c(O)c(C=NCc3ccco3)c(=O)[nH]c2=S)cc1C
inactive: Potency [1] | Potency [2] | Potency [3] | outcome [5]

CC(=O)C1C2c3ccccc3O[C@@]1(C)N=c1s/c(=C/c3ccoc3)c(=O)n12 (some centres not stated)
inactive: Potency [1] | Potency [2] | Potency [3] | outcome [5]

Cn1cccc1/C=C1\C(=O)NC(=O)N(Cc2ccccc2)C1=O
inactive: Potency [1] | Potency [2] | Potency [3] | outcome [5]
